Source: PubChem (National Center for Advancing Translational Sciences (NCATS))
TDP1 inh: qHTS Assay for Inhibitors of Tyrosyl-DNA Phosphodiesterase (TDP1) | Potency, µM (doses to about 130 µM), without a hit: at the top dose activity change, negative = inhibition, actives largely listed as inhibitors | recombinant TDP1, AlphaScreen DNA substrate cleavage | 350,000 compounds, 0.28% hits | Tyrosyl-DNA phosphodiesterase 1 (Homo sapiens), Q9NUW8; also: potency is read from the fitted curve at half-maximal effect; % is scaled to controls: 0 for no effect and ±100 for the full control effect; nearly all actives have a fitted effect of over 40% in size
Target sequence (Q9NUW8 whole entry, looked up): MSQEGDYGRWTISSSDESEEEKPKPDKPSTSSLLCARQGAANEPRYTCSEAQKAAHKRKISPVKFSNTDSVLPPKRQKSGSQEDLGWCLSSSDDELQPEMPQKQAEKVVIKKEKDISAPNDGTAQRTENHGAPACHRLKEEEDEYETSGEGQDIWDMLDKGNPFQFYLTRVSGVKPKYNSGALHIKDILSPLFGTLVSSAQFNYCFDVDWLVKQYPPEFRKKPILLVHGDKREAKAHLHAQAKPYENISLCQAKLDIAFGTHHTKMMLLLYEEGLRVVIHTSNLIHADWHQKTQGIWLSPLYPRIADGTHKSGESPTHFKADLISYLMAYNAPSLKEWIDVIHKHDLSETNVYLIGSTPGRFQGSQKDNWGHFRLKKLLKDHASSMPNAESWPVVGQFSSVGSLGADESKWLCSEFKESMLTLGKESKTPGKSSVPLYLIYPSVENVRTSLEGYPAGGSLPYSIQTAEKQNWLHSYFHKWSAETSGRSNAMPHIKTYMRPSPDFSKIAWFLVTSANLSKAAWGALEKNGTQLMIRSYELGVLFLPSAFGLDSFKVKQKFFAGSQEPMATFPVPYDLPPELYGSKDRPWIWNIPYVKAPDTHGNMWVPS
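AlphaScreen read-out: signal falls as enzyme removes the 3' tyrosine-FITC from a 5'-biotinylated DNA oligo (15 nM, 5 min, RT). Enzyme was E. coli-made recombinant Tdp1 at 1 nM, exposed to compound for 15 min beforehand; beads 10 ug/ml, 10 min.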
DT40 TDP1 no CPT: qHTS for Inhibitors of human tyrosyl-DNA phosphodiesterase 1 (TDP1): qHTS in cells in absence of CPT; DT40 Tdp1-/- hTDP1 cells, no CPT, ATP luminescence, 48 h; Potency, µM (highest dose often 46.2 µM), inactives show at the top dose activity change, negative = growth inhibition, actives largely listed as inhibitors; 420,000 compounds, 15% hits; AID 686978, 2013; also: potency is read from the fitted curve at half-maximal effect; % is scaled to controls: 0 for no effect and ±100 for the full control effect; nearly all actives have a fitted effect of over 55% in size
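No-CPT arm: Tdp1-/-;hTDP1 DT40 cells (400/well) plus compounds, incubated ≥48 hr at 37 °C. Readout CellTiter-Glo luminescence.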
TGFb inhibitor: qHTS for Inhibitors of TGF-b; HepG2 CAGA-GFP TGF-b/SMAD3 reporter, GFP fluorescence, 18 h; TGF-beta stimulated, 500 pg/mL final; Potency, µM (titrated, usually from 46.1 µM), for the others: at the highest dose activity, negative = inhibition, hits mostly inhibitors; 410,000 compounds, 1.2% hits; AID 588855, 2011; also: potency is read from the fitted curve at half-maximal effect; % is scaled to controls: 0 for no effect and ±100 for the full control effect; nearly all actives have a fitted effect of over 65% in size
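First, reporter cells (HEPG2 CAGA-GFP) rested 2 h at 37 degrees C. Next, compounds were pinned in and TGF-beta added to 500 pg/mL final. After 18 h, GFP was imaged per cell and summed per well.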
IL-1B inflam inh: qHTS for Inhibitors of Inflammasome Signaling: IL-1-beta AlphaLISA Primary Screen. activity change, % at 57.5 µM. 360,000 compounds, 4.7% hits. THP-1 LPS/ATP IL-1B secretion, AlphaLISA, 16 h; hits give low values. AID 743279, 2014; in the data active = activity change below about -50%; inconclusive = mostly about -30% to -49%; also: % is scaled to controls: 0 for no effect and ±100 for the full control effect
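THP-1 cells pretreated 1 hr with compounds (up to 57.5 uM final), then stimulated with LPS (250 ng/mL final) plus ATP (1.25 mM final); secreted IL-1B measured by AlphaLISA after 16 hr, decreased signal indicating inhibition.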
HepG2 viability: qHTS for Inhibitors of TGF-b: Cytotox Counterscreen | HepG2 CAGA-GFP viability, ATP luminescence, 18 h | Potency, µM (highest dose often 46.1 µM), for inactives: top-dose activity change, negative = cytotoxicity, most hits filed as cytotoxic | 410,000 compounds, 0.76% hits | AID 588856, 2011; also: potency is read from the fitted curve at half-maximal effect
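CellTiter-Glo luminescence gave cytotoxicity after 18 hours at 37 degrees C. The cells were HepG2 CAGA-GFP in 1% FBS DMEM, stimulated with 500 pg/mL TGF-beta after compound addition. %Activity was normalised to no-cell wells (complete cell-killing) and DMSO (no toxicity), and curves were fitted and classified.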
TDP1 cell CPT: qHTS for Inhibitors of human tyrosyl-DNA phosphodiesterase 1 (TDP1): qHTS in cells in presence of CPT; chicken DT40 Tdp1-/-;hTDP1 cells + 20 nM CPT, ATP luminescence, 48 h; Potency, µM (highest dose often 46.2 µM), for inactives: top-dose activity change, negative = growth inhibition, hits mostly inhibitors; 420,000 compounds, 12% hits; also: potency is read from the fitted curve at half-maximal effect; % is scaled to controls: 0 for no effect and ±100 for the full control effect; nearly all actives have a fitted effect of over 55% in size
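Chicken DT40 Tdp1-/- cells complemented with human TDP1, 400 cells/well, exposed to compounds plus 20 nM camptothecin for at least 48 h at 37 C; viability read as ATP content by CellTiter-Glo luminescence.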
An asterisk follows results filed as active; ! = not confirmed by another sample; [ ] = dose if it differs, or a comment. This is a sample that favours compounds with a hit; in the whole collection about 19% have one here. Unless noted, calls follow the shape of the dose curve; as a rule, active = well fitted curve in the direction sought with a large enough effect; inconclusive = small, poorly fitted or top-dose-only effect, or another doubt; inactive = no such curve, though single readings can be large; an effect the other way counts as inactive or inconclusive.

Results for Cc1ccc(S(=O)(=O)NCCC(=O)Nc2cc(S(=O)(=O)N(C)C)ccc2C)cc1C ?
DT40 TDP1 no CPT: 16.4µM*; TGFb inhibitor: 20.9%; IL-1B inflam inh: 24.8; HepG2 viability: -13.9%; TDP1 cell CPT: -16.9%

How did CCOC(=O)c1c(C=O)c(C)n(Cc2ccc(C)cc2)c1C do in these assays?
TDP1 inh: 11.1%; DT40 TDP1 no CPT: 23.1µM*; TGFb inhibitor: -9.0%; IL-1B inflam inh: -5.8; HepG2 viability: -26.8%; TDP1 cell CPT: inconclusive

What do the screens show for `CC1(C)C[C@@H]2C[C@@](C)(CN2C(=O)c2cc(COc3cccc(C(F)(F)F)c3)on2)C1`?
TDP1 inh: 0.8%; DT40 TDP1 no CPT: 18.4µM*; TGFb inhibitor: inconclusive; IL-1B inflam inh: -61.1*; HepG2 viability: -6.3%; TDP1 cell CPT: inconclusive

How did O=C(NCCCN1CCOCC1)c1ccc2c(c1)N(Cc1cccc(Cl)c1)C(=O)c1ccccc1S2 do in these assays?
TDP1 inh: 7.8%; DT40 TDP1 no CPT: 23.1µM*; TGFb inhibitor: inconclusive; HepG2 viability: 11.2µM*; TDP1 cell CPT: inconclusive

What do the screens show for `CCOC(=O)[C@]12CCC=C1N(Cc1ccc3c(c1)OCO3)C(=O)[C@H](CC(=O)NCCCN1CCCC1=O)C2`?
DT40 TDP1 no CPT: -1.5%; IL-1B inflam inh: 6.6; TDP1 cell CPT: 6.5%

Results for COc1cccc(C2C(C(=O)Nc3ccccc3)=C(C)Nc3nnnn32)c1OC (configuration not stated) ?
TDP1 inh: 9.3%; DT40 TDP1 no CPT: inconclusive; TGFb inhibitor: -18.6%; HepG2 viability: -2.0%; TDP1 cell CPT: inconclusive

What do the screens show for `C=CCNC(=S)NNC(=O)C(CCCC)CC(C)(C)O` (configuration not stated)?
TDP1 inh: -2.5%; DT40 TDP1 no CPT: 7.31µM*; TGFb inhibitor: -11.1%; IL-1B inflam inh: 0.0; HepG2 viability: -0.1%; TDP1 cell CPT: 8.2µM*

How did N/C(Cc1ccccc1)=N\OC(=O)c1cccc2ccccc12 do in these assays?
TDP1 inh: 3.8%; DT40 TDP1 no CPT: inconclusive; TGFb inhibitor: 9.0%; IL-1B inflam inh: 22.3; HepG2 viability: 7.9%; TDP1 cell CPT: inconclusive

How did CSc1ccccc1C(=O)N1CCCC(CCC(=O)NCc2ccc(F)c(F)c2)C1 (configuration not stated) do in these assays?
TDP1 inh: 5.5%; DT40 TDP1 no CPT: inconclusive; TGFb inhibitor: inconclusive; IL-1B inflam inh: 0.3; HepG2 viability: -15.1%; TDP1 cell CPT: inconclusive

What do the screens show for `CCCCCc1cc(=O)oc2c(C(CCN3CCCCC3)c3ccc(OC)cc3)c(OC)cc(OC)c12` (configuration not stated)?
TDP1 inh: 13.8%; DT40 TDP1 no CPT: 16.4µM*; TGFb inhibitor: inconclusive; IL-1B inflam inh: inconclusive; HepG2 viability: 11.2µM*!; TDP1 cell CPT: inconclusive

What do the screens show for `CCN(CC(=O)Nc1ccc(OC)c(OC)c1)CC(=O)Nc1ccccc1C(F)(F)F`?
DT40 TDP1 no CPT: inconclusive; TGFb inhibitor: -11.5%; IL-1B inflam inh: -10.5; HepG2 viability: -12.2%; TDP1 cell CPT: inconclusive

How did Cc1cccc(C)c1OCc1cn(CC(=O)c2ccc(O)cc2)nn1 do in these assays?
DT40 TDP1 no CPT: -4.5%; TGFb inhibitor: -1.2%; IL-1B inflam inh: -0.5; HepG2 viability: 7.3%; TDP1 cell CPT: -5.7%

What do the screens show for `C[C@@H]1CN([C@H](C)CO)C(=O)CCCn2nncc2CO[C@H]1CN(C)Cc1ccc(Oc2ccccc2)cc1`?
DT40 TDP1 no CPT: inconclusive; TGFb inhibitor: -17.1%; IL-1B inflam inh: 19.4; HepG2 viability: -40.9%; TDP1 cell CPT: inconclusive

Results for COc1cccc(Nc2nc3c(S(=O)(=O)c4cc(C)ccc4C)nnn3c3ccsc23)c1 ?
TDP1 inh: -5.1%; DT40 TDP1 no CPT: inconclusive; TGFb inhibitor: -0.3%; HepG2 viability: -11.3%; TDP1 cell CPT: -24.5%

How did Cc1ccc(SCCNC(=S)Nc2ccc(C)cc2C)cc1 do in these assays?
TDP1 inh: 5.5%; DT40 TDP1 no CPT: 3.2%; TGFb inhibitor: -16.8%; IL-1B inflam inh: 0.0; HepG2 viability: -20.6%; TDP1 cell CPT: 0.7%

Results for CCN(c1ccccc1)S(=O)(=O)c1ccc(OC)c(NC(=O)c2ccccc2OC)c1 ?
TDP1 inh: -0.3%; DT40 TDP1 no CPT: inconclusive; TGFb inhibitor: 0.7%; IL-1B inflam inh: 11.5; HepG2 viability: 7.1%; TDP1 cell CPT: 20.6µM*

How did O=c1[nH]c2ccc(S(=O)(=O)N3CCN(S(=O)(=O)c4c(F)cccc4F)CC3)cc2[nH]c1=O do in these assays?
TDP1 inh: 44.7µM*

Results for Cc1nc2ccc(NC(=O)c3cccc(S(=O)(=O)N(C)c4ccccc4)c3)cc2s1 ?
TDP1 inh: -3.5%; DT40 TDP1 no CPT: 6.51µM*; TGFb inhibitor: inconclusive; IL-1B inflam inh: 37.4; HepG2 viability: 3.4%; TDP1 cell CPT: 3.66µM*

How did Cc1cc(NC(=O)CCN2C(=O)c3ccccc3C2=O)no1 do in these assays?
TDP1 inh: 6.9%; DT40 TDP1 no CPT: -7.7%; TGFb inhibitor: -4.9%; IL-1B inflam inh: -3.7; HepG2 viability: 16.4%; TDP1 cell CPT: -9.0%

Results for CC(=O)c1cccc(NC(=O)Cn2c(C)c3cnn(-c4ccccc4)c(=O)c3c2C)c1 ?
TDP1 inh: 7.6%; DT40 TDP1 no CPT: -19.3%; TGFb inhibitor: inconclusive; HepG2 viability: -11.7%; TDP1 cell CPT: 20.6µM*

What do the screens show for `Cc1ccccc1OCCC(=O)Nc1ccc(S(=O)(=O)N(C)C2CCN(C)CC2)cc1`?
DT40 TDP1 no CPT: inconclusive; TGFb inhibitor: 1.0%; IL-1B inflam inh: -60.9*; HepG2 viability: -20.0%; TDP1 cell CPT: inconclusive

What do the screens show for `COc1ccc2c(-c3ccc(OCCN4CCOCC4)cc3)c(-c3ccccc3OC)sc2c1`?
TDP1 inh: 1.6%[56.1 µM]; DT40 TDP1 no CPT: 20.6µM*; TGFb inhibitor: 5.8%; IL-1B inflam inh: -4.1; HepG2 viability: -22.7%; TDP1 cell CPT: 20.6µM*

What do the screens show for `CC(C)c1ccc(NC(=O)C(=O)C2C(=O)Nc3ccccc32)cc1` (configuration not stated)?
TDP1 inh: 8.6%; DT40 TDP1 no CPT: 14.6µM*; TGFb inhibitor: -17.1%; IL-1B inflam inh: 21.4; HepG2 viability: -24.5%; TDP1 cell CPT: 20.6µM*
